# Test results reported in PMC7862700, “An all-to-all approach to the identification of sequence-specific readers for epigenetic DNA modifications on cytosine”.
# Columns and labels:
# Experiment in all cases: DAPPL (digital affinity profiling via proximity ligation, sequencing); 10 mM Tris-HCl pH 7.5, 50 mM NaCl, 1 mM DTT, 4% glycerol, room temperature, 30 min; GST-TFs on glutathione beads, 16-mer random dsDNA library, 0.1% formaldehyde crosslink after washing; high values mean tight binding
# [1] = target: T1, FEV (Homo sapiens, UniProt Q99581 1-238); conditions: protein: recombinant; tags: N-terminal GST; dsDNA, one strand shown
# T1 sequence: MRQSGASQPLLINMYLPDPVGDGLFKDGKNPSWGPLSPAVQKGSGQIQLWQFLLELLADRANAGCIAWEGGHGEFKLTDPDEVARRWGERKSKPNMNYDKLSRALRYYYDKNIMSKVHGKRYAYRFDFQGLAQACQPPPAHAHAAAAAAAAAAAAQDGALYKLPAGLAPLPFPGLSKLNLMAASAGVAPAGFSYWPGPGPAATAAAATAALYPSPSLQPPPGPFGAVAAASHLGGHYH
# Summary of the method: (§1)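 Binding signal is each hexamer's read frequency for a factor divided by its frequency in the tag-only sample. The factors were GST-fused human transcription factors from yeast, captured on glutathione beads, DNA-barcoded and pooled with that sample. Pools were incubated with 200 nmole of a random double-stranded 16-mer DNA library in Tris/NaCl/DTT/glycerol buffer at room temperature for 30 min, then washed, crosslinked with 0.1% formaldehyde, proximity-ligated with BsaI/T4 ligase (1 h, 37 °C), PCR-amplified and sequenced on an Illumina NextSeq500.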
# [2] = target: ETV5 (Homo sapiens, UniProt P41161 1-510); conditions: protein: recombinant; tags: N-terminal GST; dsDNA, one strand shown
# Chain of ETV5 (P41161 whole entry): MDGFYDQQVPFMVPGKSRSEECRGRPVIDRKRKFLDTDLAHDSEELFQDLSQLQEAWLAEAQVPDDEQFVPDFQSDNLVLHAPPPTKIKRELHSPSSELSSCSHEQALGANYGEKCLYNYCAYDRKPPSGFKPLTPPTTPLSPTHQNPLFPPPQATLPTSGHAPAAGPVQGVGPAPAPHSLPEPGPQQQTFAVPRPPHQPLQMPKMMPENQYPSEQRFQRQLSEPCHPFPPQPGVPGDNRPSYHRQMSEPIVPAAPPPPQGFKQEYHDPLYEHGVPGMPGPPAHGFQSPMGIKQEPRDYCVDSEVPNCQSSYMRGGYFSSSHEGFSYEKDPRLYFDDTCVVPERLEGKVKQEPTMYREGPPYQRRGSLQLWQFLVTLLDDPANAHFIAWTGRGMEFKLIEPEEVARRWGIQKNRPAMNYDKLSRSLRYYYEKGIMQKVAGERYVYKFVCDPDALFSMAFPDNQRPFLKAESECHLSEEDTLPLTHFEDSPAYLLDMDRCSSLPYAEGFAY
# Summary of the method: as §1
# [3] = target: HSF1 (Homo sapiens, UniProt Q00613 1-529); conditions: protein: recombinant; tags: N-terminal GST; chain copies: 3; dsDNA, one strand shown
# Chain of HSF1 (Q00613 whole entry): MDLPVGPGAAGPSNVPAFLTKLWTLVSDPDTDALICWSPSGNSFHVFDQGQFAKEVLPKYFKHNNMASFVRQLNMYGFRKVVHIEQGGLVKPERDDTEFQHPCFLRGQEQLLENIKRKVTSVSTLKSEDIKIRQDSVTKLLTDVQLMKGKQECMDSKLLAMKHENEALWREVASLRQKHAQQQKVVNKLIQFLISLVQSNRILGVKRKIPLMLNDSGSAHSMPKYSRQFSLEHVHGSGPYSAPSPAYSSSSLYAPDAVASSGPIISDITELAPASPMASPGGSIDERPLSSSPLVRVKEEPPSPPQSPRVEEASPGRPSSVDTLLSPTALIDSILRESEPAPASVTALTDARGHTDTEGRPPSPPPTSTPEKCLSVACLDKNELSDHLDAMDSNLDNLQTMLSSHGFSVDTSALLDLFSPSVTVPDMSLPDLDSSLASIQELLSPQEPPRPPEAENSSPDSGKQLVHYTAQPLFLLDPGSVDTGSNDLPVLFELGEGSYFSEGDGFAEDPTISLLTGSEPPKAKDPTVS
# Summary of the method: as §1
# [4] = target: T2, SPIC (Homo sapiens, UniProt Q8N5J4 1-248); conditions: protein: recombinant; tags: N-terminal GST; dsDNA, one strand shown
# T2 sequence: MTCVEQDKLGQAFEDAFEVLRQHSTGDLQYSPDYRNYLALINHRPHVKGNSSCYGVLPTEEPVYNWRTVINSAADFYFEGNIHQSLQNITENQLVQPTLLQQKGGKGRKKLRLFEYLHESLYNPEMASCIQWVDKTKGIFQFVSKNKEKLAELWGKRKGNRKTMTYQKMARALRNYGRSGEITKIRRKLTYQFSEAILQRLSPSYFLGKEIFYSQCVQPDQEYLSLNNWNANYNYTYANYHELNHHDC
# Summary of the method: as §1
# [5] = target: ELF4 (Homo sapiens, UniProt Q99607 1-663); conditions: protein: recombinant; tags: N-terminal GST; dsDNA, one strand shown
# Chain of ELF4 (Q99607 whole entry): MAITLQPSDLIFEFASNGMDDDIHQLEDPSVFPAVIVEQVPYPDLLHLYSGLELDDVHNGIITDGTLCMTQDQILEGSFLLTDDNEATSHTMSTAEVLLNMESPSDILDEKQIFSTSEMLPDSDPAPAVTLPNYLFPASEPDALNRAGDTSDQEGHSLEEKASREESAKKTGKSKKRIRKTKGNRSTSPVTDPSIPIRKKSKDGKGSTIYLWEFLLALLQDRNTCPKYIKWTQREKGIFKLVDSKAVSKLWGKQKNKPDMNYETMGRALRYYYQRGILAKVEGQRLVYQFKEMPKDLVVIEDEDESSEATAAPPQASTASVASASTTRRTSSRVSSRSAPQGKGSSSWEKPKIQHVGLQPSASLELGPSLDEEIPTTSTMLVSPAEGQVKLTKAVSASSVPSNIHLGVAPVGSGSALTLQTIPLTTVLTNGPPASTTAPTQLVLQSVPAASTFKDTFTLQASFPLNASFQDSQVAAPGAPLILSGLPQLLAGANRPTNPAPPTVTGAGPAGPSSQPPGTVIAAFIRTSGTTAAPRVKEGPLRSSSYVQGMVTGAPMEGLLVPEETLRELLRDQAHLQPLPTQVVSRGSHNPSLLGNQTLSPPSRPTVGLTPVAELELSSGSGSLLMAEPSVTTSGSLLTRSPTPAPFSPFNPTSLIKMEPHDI
# Summary of the method: as §1
# [6] = target: T3, ELK4 (Homo sapiens, UniProt P28324-2 1-405); conditions: protein: recombinant; tags: N-terminal GST; dsDNA, one strand shown
# T3 sequence: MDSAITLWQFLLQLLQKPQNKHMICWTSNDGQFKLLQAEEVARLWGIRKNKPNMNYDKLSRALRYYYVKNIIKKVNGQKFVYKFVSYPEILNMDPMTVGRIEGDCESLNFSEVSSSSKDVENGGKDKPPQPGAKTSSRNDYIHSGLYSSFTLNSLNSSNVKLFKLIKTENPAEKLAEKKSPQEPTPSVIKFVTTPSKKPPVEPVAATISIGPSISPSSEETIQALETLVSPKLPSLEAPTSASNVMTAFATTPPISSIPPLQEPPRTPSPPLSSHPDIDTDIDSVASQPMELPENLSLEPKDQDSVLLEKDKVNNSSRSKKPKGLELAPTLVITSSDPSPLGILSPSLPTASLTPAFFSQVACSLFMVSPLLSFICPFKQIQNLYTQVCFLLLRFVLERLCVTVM
# Summary of the method: as §1
# [7] = target: T4, ETV2 (Homo sapiens, UniProt O00321 1-342); conditions: protein: recombinant; tags: N-terminal GST; dsDNA, one strand shown
# T4 sequence: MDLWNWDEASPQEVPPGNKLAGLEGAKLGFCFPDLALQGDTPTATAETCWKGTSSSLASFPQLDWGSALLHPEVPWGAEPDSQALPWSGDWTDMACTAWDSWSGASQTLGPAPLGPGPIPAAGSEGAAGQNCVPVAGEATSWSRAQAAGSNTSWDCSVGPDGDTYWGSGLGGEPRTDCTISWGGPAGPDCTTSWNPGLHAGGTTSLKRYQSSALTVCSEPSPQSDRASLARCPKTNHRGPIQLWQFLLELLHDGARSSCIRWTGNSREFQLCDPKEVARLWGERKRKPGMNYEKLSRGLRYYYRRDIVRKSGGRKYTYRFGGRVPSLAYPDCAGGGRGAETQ
# Summary of the method: as §1
# [8] = target: T5, ELF3 (Homo sapiens, UniProt P78545 1-371); conditions: protein: recombinant; tags: N-terminal GST; dsDNA, one strand shown
# T5 sequence: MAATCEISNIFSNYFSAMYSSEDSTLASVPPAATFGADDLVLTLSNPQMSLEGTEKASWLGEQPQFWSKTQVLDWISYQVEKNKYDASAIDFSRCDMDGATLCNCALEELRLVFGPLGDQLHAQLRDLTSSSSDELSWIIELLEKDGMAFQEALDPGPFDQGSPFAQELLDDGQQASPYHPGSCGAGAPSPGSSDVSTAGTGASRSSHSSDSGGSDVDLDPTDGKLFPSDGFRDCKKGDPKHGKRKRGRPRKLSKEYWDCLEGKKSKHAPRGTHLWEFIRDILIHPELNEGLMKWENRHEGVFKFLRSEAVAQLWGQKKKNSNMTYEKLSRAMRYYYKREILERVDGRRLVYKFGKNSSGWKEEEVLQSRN
# Summary of the method: as §1
# [9] = target: CRX (Homo sapiens, UniProt O43186 1-299); conditions: protein: recombinant; tags: N-terminal GST; dsDNA, one strand shown
# Chain of CRX (O43186 whole entry): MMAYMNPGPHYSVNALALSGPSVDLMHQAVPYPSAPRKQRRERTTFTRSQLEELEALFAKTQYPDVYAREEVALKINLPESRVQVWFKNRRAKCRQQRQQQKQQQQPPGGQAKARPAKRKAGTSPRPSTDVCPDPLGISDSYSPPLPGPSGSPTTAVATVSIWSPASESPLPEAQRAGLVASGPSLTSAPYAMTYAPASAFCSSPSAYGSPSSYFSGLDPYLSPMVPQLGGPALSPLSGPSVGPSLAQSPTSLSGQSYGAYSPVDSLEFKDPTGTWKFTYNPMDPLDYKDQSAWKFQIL
# Summary of the method: as §1
# [10] = target: ETV1 (Homo sapiens, UniProt P50549 1-477); conditions: protein: recombinant; tags: N-terminal GST; dsDNA, one strand shown
# Chain of ETV1 (P50549 whole entry): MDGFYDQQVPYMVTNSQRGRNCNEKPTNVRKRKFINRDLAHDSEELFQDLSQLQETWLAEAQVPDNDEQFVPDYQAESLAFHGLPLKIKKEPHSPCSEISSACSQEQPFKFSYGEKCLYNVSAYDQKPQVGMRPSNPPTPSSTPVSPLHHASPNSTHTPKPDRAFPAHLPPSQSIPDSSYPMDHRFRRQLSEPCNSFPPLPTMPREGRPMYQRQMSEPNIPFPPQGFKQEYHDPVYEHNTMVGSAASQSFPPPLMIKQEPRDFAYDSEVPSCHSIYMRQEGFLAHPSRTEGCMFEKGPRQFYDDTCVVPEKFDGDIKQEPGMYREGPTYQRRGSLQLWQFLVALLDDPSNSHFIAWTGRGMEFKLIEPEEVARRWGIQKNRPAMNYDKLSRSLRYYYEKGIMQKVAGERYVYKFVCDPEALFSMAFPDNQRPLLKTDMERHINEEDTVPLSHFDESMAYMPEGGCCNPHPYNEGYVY
# Summary of the method: as §1
# [11] = target: T6, ERF (Homo sapiens, UniProt P50548 1-548); conditions: protein: recombinant; tags: N-terminal GST; dsDNA, one strand shown
# T6 sequence: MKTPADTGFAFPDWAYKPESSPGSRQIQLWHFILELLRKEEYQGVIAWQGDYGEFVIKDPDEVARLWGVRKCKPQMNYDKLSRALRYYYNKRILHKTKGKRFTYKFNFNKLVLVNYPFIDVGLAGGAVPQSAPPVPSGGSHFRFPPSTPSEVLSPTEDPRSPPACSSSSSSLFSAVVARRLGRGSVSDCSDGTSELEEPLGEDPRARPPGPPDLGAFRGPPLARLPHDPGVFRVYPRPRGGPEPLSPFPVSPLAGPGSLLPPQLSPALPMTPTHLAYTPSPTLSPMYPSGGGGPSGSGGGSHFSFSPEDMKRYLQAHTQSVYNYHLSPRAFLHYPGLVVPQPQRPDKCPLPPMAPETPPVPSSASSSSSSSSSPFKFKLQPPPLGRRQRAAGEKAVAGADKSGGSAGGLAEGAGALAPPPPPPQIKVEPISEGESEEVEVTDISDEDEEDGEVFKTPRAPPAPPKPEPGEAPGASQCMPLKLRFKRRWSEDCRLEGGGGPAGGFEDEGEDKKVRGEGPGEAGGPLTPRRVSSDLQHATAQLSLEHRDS
# Summary of the method: as §1
# [12] = target: T7, ETV3L (Homo sapiens, UniProt Q6ZN32 1-361); conditions: protein: recombinant; tags: N-terminal GST; dsDNA, one strand shown
# T7 sequence: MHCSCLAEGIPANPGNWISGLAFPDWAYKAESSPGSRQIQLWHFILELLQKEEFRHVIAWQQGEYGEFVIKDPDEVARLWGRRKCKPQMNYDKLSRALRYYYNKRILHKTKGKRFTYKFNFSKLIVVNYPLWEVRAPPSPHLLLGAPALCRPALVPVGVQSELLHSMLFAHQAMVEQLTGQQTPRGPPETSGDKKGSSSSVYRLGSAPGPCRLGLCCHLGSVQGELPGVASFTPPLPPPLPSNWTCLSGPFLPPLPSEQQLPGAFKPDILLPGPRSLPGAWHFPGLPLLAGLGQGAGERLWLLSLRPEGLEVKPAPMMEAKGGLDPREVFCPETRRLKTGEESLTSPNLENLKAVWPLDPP
# Summary of the method: as §1
# [13] = target: T8, ETS2 (Homo sapiens, UniProt P15036 1-469); conditions: protein: recombinant; tags: N-terminal GST; dsDNA, one strand shown
# T8 sequence: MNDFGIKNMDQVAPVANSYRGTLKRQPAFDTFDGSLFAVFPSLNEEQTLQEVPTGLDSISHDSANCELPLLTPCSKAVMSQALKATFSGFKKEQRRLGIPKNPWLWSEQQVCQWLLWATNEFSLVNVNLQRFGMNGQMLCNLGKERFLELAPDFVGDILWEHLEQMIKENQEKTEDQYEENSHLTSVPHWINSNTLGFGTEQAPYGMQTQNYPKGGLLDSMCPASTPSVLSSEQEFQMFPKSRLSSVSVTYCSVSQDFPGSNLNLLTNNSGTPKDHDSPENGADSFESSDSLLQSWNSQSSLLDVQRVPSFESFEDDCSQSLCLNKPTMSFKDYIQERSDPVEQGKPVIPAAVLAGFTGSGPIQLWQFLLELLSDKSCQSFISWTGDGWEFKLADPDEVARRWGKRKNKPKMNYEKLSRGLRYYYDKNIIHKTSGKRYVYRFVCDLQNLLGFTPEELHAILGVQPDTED
# Summary of the method: as §1
# [14] = target: T9, SPDEF (Homo sapiens, UniProt O95238 1-335); conditions: protein: recombinant; tags: N-terminal GST; dsDNA, one strand shown
# T9 sequence: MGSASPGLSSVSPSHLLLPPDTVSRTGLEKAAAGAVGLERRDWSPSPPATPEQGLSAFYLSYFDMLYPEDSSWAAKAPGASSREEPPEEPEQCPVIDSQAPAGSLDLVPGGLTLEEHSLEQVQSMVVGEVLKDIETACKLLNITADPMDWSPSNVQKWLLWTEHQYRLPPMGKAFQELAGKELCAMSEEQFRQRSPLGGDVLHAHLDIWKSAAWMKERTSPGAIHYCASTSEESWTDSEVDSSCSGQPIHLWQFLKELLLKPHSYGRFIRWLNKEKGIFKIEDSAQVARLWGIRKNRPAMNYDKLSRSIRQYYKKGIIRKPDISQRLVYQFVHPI
# Summary of the method: as §1
# [15] = target: T10, ETV7 (Homo sapiens, UniProt Q9Y603 1-341); conditions: protein: recombinant; tags: N-terminal GST; dsDNA, one strand shown
# T10 sequence: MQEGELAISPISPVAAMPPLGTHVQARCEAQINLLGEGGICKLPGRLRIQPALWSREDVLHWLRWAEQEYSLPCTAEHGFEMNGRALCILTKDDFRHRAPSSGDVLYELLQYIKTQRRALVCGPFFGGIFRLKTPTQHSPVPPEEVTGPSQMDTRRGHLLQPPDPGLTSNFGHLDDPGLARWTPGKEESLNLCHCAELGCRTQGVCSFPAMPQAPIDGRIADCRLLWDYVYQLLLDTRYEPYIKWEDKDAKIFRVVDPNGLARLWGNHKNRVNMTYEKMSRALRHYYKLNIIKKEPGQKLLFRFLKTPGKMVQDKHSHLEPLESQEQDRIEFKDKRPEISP
# Summary of the method: as §1
# [16] = target: T11, ELF5 (Homo sapiens, UniProt Q9UKW6-2 1-255); conditions: protein: recombinant; tags: N-terminal GST; dsDNA, one strand shown
# T11 sequence: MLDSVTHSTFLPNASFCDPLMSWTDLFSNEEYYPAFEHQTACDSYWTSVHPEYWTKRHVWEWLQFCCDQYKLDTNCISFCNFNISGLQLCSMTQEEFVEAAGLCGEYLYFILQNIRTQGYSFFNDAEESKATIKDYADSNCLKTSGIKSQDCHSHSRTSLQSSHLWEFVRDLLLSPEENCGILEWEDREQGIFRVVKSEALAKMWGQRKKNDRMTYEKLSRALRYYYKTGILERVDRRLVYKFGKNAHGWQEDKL
# Summary of the method: as §1
# [17] = target: T12, ETV3 (Homo sapiens, UniProt P41162-2 1-143); conditions: protein: recombinant; tags: N-terminal GST; dsDNA, one strand shown
# T12 sequence: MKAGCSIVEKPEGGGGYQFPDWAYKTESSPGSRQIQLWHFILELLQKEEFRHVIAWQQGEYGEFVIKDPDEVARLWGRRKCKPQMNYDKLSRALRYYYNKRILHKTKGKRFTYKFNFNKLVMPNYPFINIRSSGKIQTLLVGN
# Summary of the method: as §1
# [18] = target: ETV6 (Homo sapiens, UniProt P41212 1-452); conditions: protein: recombinant; tags: N-terminal GST; dsDNA, one strand shown
# Chain of ETV6 (P41212 whole entry): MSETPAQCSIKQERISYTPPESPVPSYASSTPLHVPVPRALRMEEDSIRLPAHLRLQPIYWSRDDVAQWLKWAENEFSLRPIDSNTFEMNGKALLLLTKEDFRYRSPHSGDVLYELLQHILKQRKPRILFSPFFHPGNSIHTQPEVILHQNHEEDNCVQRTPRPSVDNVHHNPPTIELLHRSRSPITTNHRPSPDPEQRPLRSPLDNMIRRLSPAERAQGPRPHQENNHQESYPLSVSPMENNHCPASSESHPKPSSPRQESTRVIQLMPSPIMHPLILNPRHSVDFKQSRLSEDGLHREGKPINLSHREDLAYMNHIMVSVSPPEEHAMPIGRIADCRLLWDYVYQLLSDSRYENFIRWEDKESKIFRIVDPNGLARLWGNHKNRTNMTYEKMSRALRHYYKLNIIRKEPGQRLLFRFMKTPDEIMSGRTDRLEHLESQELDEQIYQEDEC
# Summary of the method: as §1
sequence,measurement,setting,value
TCAATA,binding signal,[1],"1.15 fold enrichment (6-mer frequency, TF over GST control)"
same,binding signal,[2],"1.21 fold enrichment (6-mer frequency, TF over GST control)"
same,binding signal,[3],"1.18 fold enrichment (6-mer frequency, TF over GST control)"
same,binding signal,[4],"1.06 fold enrichment (6-mer frequency, TF over GST control)"
same,binding signal,[5],"1.17 fold enrichment (6-mer frequency, TF over GST control)"
same,binding signal,[6],"1.29 fold enrichment (6-mer frequency, TF over GST control)"
same,binding signal,[7],"1.26 fold enrichment (6-mer frequency, TF over GST control)"
same,binding signal,[8],"1.23 fold enrichment (6-mer frequency, TF over GST control)"
same,binding signal,[9],"1.34 fold enrichment (6-mer frequency, TF over GST control)"
same,binding signal,[10],"1.24 fold enrichment (6-mer frequency, TF over GST control)"
same,binding signal,[11],"1.24 fold enrichment (6-mer frequency, TF over GST control)"
same,binding signal,[12],"1.24 fold enrichment (6-mer frequency, TF over GST control)"
same,binding signal,[13],"1.15 fold enrichment (6-mer frequency, TF over GST control)"
same,binding signal,[14],"1.17 fold enrichment (6-mer frequency, TF over GST control)"
same,binding signal,[15],"1.26 fold enrichment (6-mer frequency, TF over GST control)"
same,binding signal,[16],"1.08 fold enrichment (6-mer frequency, TF over GST control)"
same,binding signal,[17],"1.23 fold enrichment (6-mer frequency, TF over GST control)"
same,binding signal,[18],"1.14 fold enrichment (6-mer frequency, TF over GST control)"
